What all share (assay): Spec-seq (EMSA and sequencing of bound and unbound bands); 100 nM BATFx-JUNB, 1 uM dsDNA library, 50 mM K acetate, 20 mM Tris-acetate, 10 mM Mg acetate, 100 ug/ml BSA, pH 7.9, 10% glycerol, 30 min on ice; native 9% PAGE at 4 C; low values mean tight binding
Common to all, as to details: protein: recombinant;recombinant; tags: N-terminal mCherry-TEV, cleaved off;C-terminal 6His; copies: 1;1; dsDNA, one strand shown

In one experiment the target is T1, BATF;JUNB (human;human, UniProt Q16520;P17275 1-125;148-347, |).
T1 sequence 1: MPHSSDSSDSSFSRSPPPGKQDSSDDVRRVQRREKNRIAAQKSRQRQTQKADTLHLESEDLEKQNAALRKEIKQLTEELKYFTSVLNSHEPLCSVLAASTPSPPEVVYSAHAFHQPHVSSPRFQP
T1 sequence 2: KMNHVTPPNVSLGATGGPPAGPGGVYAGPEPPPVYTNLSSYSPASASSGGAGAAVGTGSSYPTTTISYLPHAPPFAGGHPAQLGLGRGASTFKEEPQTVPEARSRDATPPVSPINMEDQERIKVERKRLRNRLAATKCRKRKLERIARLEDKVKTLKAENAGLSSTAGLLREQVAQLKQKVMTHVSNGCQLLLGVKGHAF
The essentials:
(§1)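 The protein, at 100 nM, was incubated with 1 μM double-stranded degenerate DNA library for 30 min on ice in NEB Cutsmart buffer with 10% glycerol, then resolved by native 9% PAGE at 4 °C. Excised bound and unbound bands were PCR-barcoded and Illumina-sequenced, and each sequence's relative binding energy in kT is −ln of its bound/unbound read-count ratio.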

The target of a further experiment is T2, BATF2 (bZIP);JUNB (human;human, UniProt Q8N1L9;P17275 1-142;148-347, |).
T2 sequence 1: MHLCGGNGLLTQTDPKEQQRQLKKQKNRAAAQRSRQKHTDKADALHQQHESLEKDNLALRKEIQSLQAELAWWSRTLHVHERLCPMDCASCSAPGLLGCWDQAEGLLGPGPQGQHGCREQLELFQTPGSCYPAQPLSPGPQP
T2 sequence 2: T1 sequence 2
The essentials:
as §1

The next experiment concerns the target T3, BATF3;JUNB (human;human, UniProt Q9NR55;P17275 1-127;148-347, |).
T3 sequence 1: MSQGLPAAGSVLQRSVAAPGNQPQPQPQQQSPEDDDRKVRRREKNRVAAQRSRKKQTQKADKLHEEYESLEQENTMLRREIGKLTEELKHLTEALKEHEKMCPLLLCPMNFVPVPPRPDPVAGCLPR
T3 sequence 2: T1 sequence 2
The essentials:
as §1

Consider “GATAGTCTCATTTTCACCCCGTGAAACTAAGTCATTGTTCCATTACAGTATCTGT”, for which the figures for the binding signal with BATF;JUNB, in the experiment with BATF2 (bZIP);JUNB and in the experiment with BATF3;JUNB were -0.15 kT, 0.261 kT and -0.118 kT, respectively.
As for “GATAGTCTCATTTTCACCCCGTGAAATGACTCATTTGTTCCATTACAGTATCTGT”, the binding signal with BATF;JUNB is -0.896 kT; in the experiment with BATF2 (bZIP);JUNB, -0.796 kT; in the experiment with BATF3;JUNB it was -1.24 kT.
Taken in the same sequence, the figures for “GATAGTCTCATTTTCACCCCGTGAAATGAGTCGTTTGTTCCATTACAGTATCTGT” were -0.00852 kT, 0.968 kT and 0.536 kT.
As to “GATAGTCTCATTTTCACCCCGTGAAATGACGTAATTGTTCCATTACAGTATCTGT”, the binding signal with BATF;JUNB is -0.759 kT; in the experiment with BATF2 (bZIP);JUNB, -0.891 kT; in the experiment with BATF3;JUNB, -1.44 kT.
As to “GATAGTCTCATTTTCACCCCGTGAAATGACTTAATTGTTCCATTACAGTATCTGT”, the binding signal with BATF;JUNB was -0.138 kT; with BATF2 (bZIP);JUNB, 0.212 kT; with BATF3;JUNB, -0.344 kT.
As to “GATAGTCTCATTTTCACCCCGTGAAATGAGCCATTTGTTCCATTACAGTATCTGT”, the binding signal stood at 0.392 kT with BATF;JUNB, 1.26 kT in the experiment with BATF2 (bZIP);JUNB and 0.914 kT with BATF3;JUNB.
In the same order, the values of “GATAGTCTCATTTTCACCCCGTGAAATGAGTAAATTGTTCCATTACAGTATCTGT” are -0.0981 kT, 0.684 kT and 0.363 kT.
In the same order, the values of “GATAGTCTCATTTTCACCCCGTGAAATGAAGTCATTGTTCCATTACAGTATCTGT” are -0.461 kT, 0.0362 kT and -0.997 kT.
For “GATAGTCTCATTTTCACCCCGTGAAATGACTCCTTTGTTCCATTACAGTATCTGT”, the binding signal amounted to 0.0649 kT with BATF;JUNB, 0.734 kT in the experiment with BATF2 (bZIP);JUNB and 0.584 kT with BATF3;JUNB.
For “GATAGTCTCATTTTCACCCCGTGAAATGACTAATTTGTTCCATTACAGTATCTGT”, the binding signal is -0.506 kT with BATF;JUNB, 0.0427 kT with BATF2 (bZIP);JUNB and -0.424 kT in the experiment with BATF3;JUNB.
Taken in the same sequence, the figures for “GATAGTCTCATTTTCACCCCGTGAAATCACTCATTTGTTCCATTACAGTATCTGT” were -0.257 kT, 0.442 kT and -0.147 kT.
Taken in the same sequence, the figures for “GATAGTCTCATTTTCACCCCGTGAAAGTGAGTCATTGTTCCATTACAGTATCTGT” were -1.22 kT, -0.978 kT and -1.65 kT.

The values above are taken from article PMC5869772, “Quantitative profiling of BATF family proteins/JUNB/IRF hetero-trimers using Spec-seq”.
